# This is a sample that favours compounds with a hit; in the whole collection about 1.1% have one here.
# SARS PLpro yeast – inhibitors of SARS-CoV papain-like protease in yeast | S. cerevisiae expressing SARS-CoV PLpro, growth rescue | Potency, µM (series often up to 32.9 µM), for the others: at the top dose activity, positive = growth rescue, hits mostly activators | hit rate 0.19% among 330,000 | AID 485353; calls by dose curve; further: 0% is about no effect; nearly all actives have a fitted effect of over 55% in size
# RE007 growth inh – less growth of the S. pombe RE007 Vpr strain; S. pombe RE007 Vpr strain, BacTiter-Glo ATP luminescence, 24 h; AID 651644; hit rate 0.21% among 360,000; Potency, µM (highest dose often 92.2 µM), inactives show at the highest dose activity change, negative = less growth, actives largely listed as inhibitors; active means well fitted falling curve with a large enough effect; inconclusive means small, poorly fitted or top-dose-only effect; inactive means no such curve, though single readings can be large or run the other way; further: on the % scale 0 is the no-effect control and ±100 the full control effect; nearly all actives have a fitted effect of over 50% in size
#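 Fission yeast strain RE007, carrying one chromosomally integrated HIV-1 vpr copy, was seeded at OD 0.01 in PMG+AL medium with 23 nL pinned compound. After 24 h at 30 °C and 99% humidity, viability was read by BacTiter-Glo luminescence.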
# LmPK inh – inhibitors of Leishmania mexicana pyruvate kinase; Q27686; purified LmPK, Kinase-Glo ATP luminescence, 1 h; Potency, µM (doses to about 57.5 µM), for inactives: at the top dose activity change, negative = inhibition, most hits filed as inhibitors; hit rate 0.37% among 290,000; AID 1721; further: on the % scale 0 is the no-effect control and ±100 the full control effect
#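 ATP generated from ADP (0.1 mM) and PEP (0.5 mM) by 0.1 nM LmPK over 1 h at room temperature (pH 7.2 imidazole buffer) was detected by coupled luciferase luminescence. Values were normalized to uninhibited and no-enzyme wells.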
# TbPYK inhibitor – blocks Trypanosoma brucei pyruvate kinase; Q57TT1; TbPYK enzyme, Kinase-Glo Plus ATP luminescence, 45 min; Potency, µM (top dose mostly 76.8 µM), inactives show at the highest dose activity, negative = inhibition, most hits filed as inhibitors; hit rate 0.12% among 410,000; AID 624173; further: on the % scale 0 is the no-effect control and ±100 the full control effect; nearly all actives have a fitted effect of over 50% in size
#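 Glycolytic pyruvate kinase of T. brucei was incubated with substrate, test compound and 130 uM ADP for 45 minutes at room temperature. Luminescent Kinase-Glo Plus signal was measured after 10 minutes.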
# Giardia FBPA inh – inhibitors of Giardia lamblia fructose-1,6-bisphosphate aldolase; hit rate 0.71% among 290,000; purified Giardia FBPA; Potency, µM (doses to about 59.6 µM), inactives show top-dose activity, negative = inhibition, actives largely listed as inhibitors; further: on the % scale 0 is the no-effect control and ±100 the full control effect; nearly all actives have a fitted effect of over 55% in size
# Target sequence (A8B2U2 whole entry, looked up): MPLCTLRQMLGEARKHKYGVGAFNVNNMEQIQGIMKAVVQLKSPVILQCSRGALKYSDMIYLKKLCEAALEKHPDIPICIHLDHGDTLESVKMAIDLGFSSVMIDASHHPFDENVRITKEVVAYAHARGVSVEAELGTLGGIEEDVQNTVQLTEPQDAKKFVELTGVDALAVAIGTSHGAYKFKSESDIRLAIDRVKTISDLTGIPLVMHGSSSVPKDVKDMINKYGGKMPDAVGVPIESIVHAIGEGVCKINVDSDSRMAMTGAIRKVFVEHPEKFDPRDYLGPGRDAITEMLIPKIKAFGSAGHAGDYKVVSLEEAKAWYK
#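 Giardia FBPA (40 nM reagent) was preincubated 10 min at RT with compound (up to 57.5 uM final), then substrate plus GAPDH/TPI/NAD/arsenate coupling system with diaphorase/resazurin was added; resorufin fluorescence (525/598 nm) was read after 20 min.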
# * = called active by the depositor; u = inconclusive; x = no result given; ! = not confirmed by another sample; [ ] = dose if it differs, or a comment. Unless noted, the call rests on the fitted dose curve; in most records, active means well fitted curve in the direction sought with a large enough effect; inconclusive means small, poorly fitted or top-dose-only effect, or another doubt; inactive means no such curve, though single readings can be large; an effect the other way counts as inactive or inconclusive. Potency means the concentration at half of the fitted maximal effect.
SMILES,SARS PLpro yeast,RE007 growth inh,LmPK inh,TbPYK inhibitor,Giardia FBPA inh
C[C@]12C=CC(=O)C=C1[C@@H](F)C[C@@H]1[C@@H]2[C@@H](O)C[C@@]2(C)[C@H]1CC[C@]2(O)C(=O)CO,x,x,x,-9.5%,x
Cc1ccc(N2Cc3ccccc3C2=O)cc1,-12.3%,u,u,u,7.4%
CN(Cc1nc(Cc2ccccc2F)no1)[C@@H]1CS(=O)(=O)C[C@H]1O,1.1%,-3.5%,-1.6%,1.0%,5.5%
COC(=O)c1cc2oc(C)cc2n1Cc1cccc(Cl)c1,x,x,x,-6.4%,x
CCCCOC(=O)c1ccc(NC(=O)CC2NCCNC2=O)cc1 (stereo unspecified),x,x,x,-4.2%,x
COc1ccc(OC)c(NC(=O)CCn2cccn2)c1,x,x,x,-9.1%,x
S=C(Nc1ccc2nsnc2c1)NC1CCCCC1,8.9%,0.2%,2.3%,-9.8%,1.77µM*
Cc1ccc(C(=O)N2CCc3ccccc32)o1,-6.6%,u,14.1µM*,-29.5%,-1.3%
Cc1ccc(Cl)cc1NC1=C/C(=N\S(=O)(=O)c2cccs2)c2ccccc2C1=O,-21.6%,-17.6%,u,-9.2%,0.281µM*
COC(=O)c1ccc2nc(-c3ccco3)c(Cc3ccc(C)cc3)n2c1,x,-15.7%,x,u,x
O=C(/C=C/c1ccccc1)c1cc(Br)ccc(=O)c1O,22.4µM*,-22.1%,13.8%,u,-17.7%
CC(C)COc1ccc(C(=O)N2CCCCC2CCN2CCOCC2)cc1 (stereo unspecified),x,x,x,1.9%,x
O=C(O)c1ccccc1SSc1ccccc1C(=O)O,1.1%,-5.1%,17.0%,-22.3%,-4.7%
CCC(=O)N1c2ccccc2CC1C(=O)NCc1ccccc1C (stereo unspecified),x,x,x,2.2%,x
S=C(Nc1ccc(Oc2ccccc2)cc1)NC1CCCCCC1,-58.7%,2.1%,2.6%,3.8%,9.4%
Cc1ccc(-c2nc(-c3cccnc3)no2)cc1,x,-26.1%,-29.5%,-3.1%,-0.1%
O=P(O)(O)OC[C@H]1O[C@](O)(COP(=O)(O)O)[C@@H](O)[C@@H]1O,x,x,x,-7.5%,x
COc1ccccc1-n1c(-c2ccccc2)c[nH]c1=S,3.8%,8.4%,11.2µM*,u,u
CCCCCCOc1ccc(N2C(=O)CC(SCCN)C2=O)cc1 (stereo unspecified),-16.5%,-13.3%,-11.7%,-2.3%,u
CC(=O)[O][Hg][c]1ccccc1,x,x,x,u,17.7µM*
O=C(c1cccc([N+](=O)[O-])c1)c1ccccn1,0.5%,-5.9%,-11.9%,-0.9%,8.7%
CCN(CC)CCNc1cc(C)nc2c1C(=O)C(=O)C=C2N1CCCCC1,-0.3%,-0.4%,u,0.8%,1.99µM*
c1ccc(N2CCN(c3nc4cc5c(cc4s3)OCCO5)CC2)cc1,-6.7%,9.5%,-0.2%,3.5%,-1.0%
Cc1ccc(CSC2=Nc3ccccc3C3=NC(CC(=O)NCc4cccs4)C(=O)N23)c(C)c1 (stereo unspecified),x,x,x,-6.8%,x
Cc1cc(C)c(S(=O)(=O)/N=C2/C=C(SCC(=O)O)C(=O)c3ccccc32)cc1C,-14.5%,u,-1.1%,u,15.8µM*
SMILES,SARS PLpro yeast,RE007 growth inh,LmPK inh,TbPYK inhibitor,Giardia FBPA inh
O=S(=O)(Oc1ccccc1/C=N/n1cnnc1)c1ccccc1,-0.2%,28.2%,0.2%,1.5%,19.9µM*
O=C(O)CSc1cccc[n+]1[O-],x,16.0%,-3.6%,-1.9%,-0.2%
C=CCN(CC=C)C(=S)Nc1ccc2nsnc2c1,-3.2%,4.7%,-6.4%,-0.2%,9.98µM*
Cc1nc2ccccc2c(=O)n1/N=C/c1ccc(O)c(O)c1O,-2.5%,x,3.3%,-26.1%,7.08µM*
c1c2c(cc3sc(N4CCOCC4)nc13)OCCO2,-12.8%,u,14.1µM*,u,0.3%
N#CC1=C2SCN(c3ccccc3)CN2C(=O)CC1c1c(Cl)cccc1Cl (stereo unspecified),3.2%,-3.6%,-12.3%,2.51µM*,u
Cc1nn(-c2ccccc2)c(C)c1/C=N/n1c(-c2ccccc2Br)n[nH]c1=S,0.4%,13.1%,12.6µM*,u,10.4%
O=c1c(O)c(-c2ccccc2)oc2cccc(O)c12,x,x,x,x,5.3%
Fc1ccc(C2CC(c3ccco3)=Nc3ccccc3S2)cc1 (stereo unspecified),-32.1%,25.1µM*,14.2%,3.6%,u
Cc1ccc(NC(=O)N2CCc3ccccc32)cc1,-31.8%,u,25.1µM*,-26.1%,-19.1%
COc1ccccc1OCCCn1cc(C#N)c2ccccc21,-6.6%,2.3%,0.9%,3.5%,19.9µM*
Cn1c(/N=C/c2c(O)ccc3ccccc23)nc2ccccc21,u,-9.9%,-19.6%,-6.3%,0.706µM*
CCCCn1c(=O)c2oc3ccccc3c2n(Cc2ccc(OC)cc2)c1=O,x,x,x,1.0%,x
Cc1ccc(O)c(-c2cc3ccccc3[nH]2)c1,-29.4%,35.5µM*,-3.8%,6.1%,u
COc1ccc(C(=O)Nc2ccc(C)cn2)c(OC)c1,-20.8%,u,14.1µM*,-17.8%,-13.5%
CCc1ccn2cc(-c3ccc4c(c3)OCO4)nc2c1,-9.4%,u,14.1µM*,u,u
O=C(Oc1cccc2cccnc12)c1cccc(N2C(=O)C3C4CCC(C4)C3C2=O)c1 (stereo unspecified),-12.5%,15.8µM*,1.0%,u,-20.3%
Cc1nc2cncnc2n(Cc2ccccc2)c1=O,x,x,x,x,18.5%
CCOC(=O)CNCCC(=O)c1ccc(Br)cc1,-13.5%,35.5µM*,-0.7%,-9.1%,-12.7%
Cc1ccc(-n2c(-c3ccc(Cl)cc3)n[nH]c2=S)c(C)c1,12.3%,16.0%,20µM*,5.01µM*,24.2%
Cc1ccc2c(=O)cc(C(=O)Nc3ccc(S(=O)(=O)N4CCCCC4C)cc3)oc2c1C (stereo unspecified),x,x,x,-6.8%,x
COc1ccc(C)cc1Nc1n[n+](-c2ccccc2)c(-c2ccc(SC)cc2)s1,-6.4%,-6.5%,-14.9%,-14.5%,u
c1ccc(-c2ccc(-n3ccnc3)cc2)cc1,-10.7%,28.2µM*,-6.0%,-7.2%,-6.4%
CCOC(=O)N1CCC2(CC1)OC(=O)C(C)=C2C(=O)NCc1cccc(OC)c1,x,x,x,12.6%[15.4 µM],x
CCn1c(-c2cccnc2)n[nH]c1=S,2.4%,5.4%,-4.9%,u,u
SMILES,SARS PLpro yeast,RE007 growth inh,LmPK inh,TbPYK inhibitor,Giardia FBPA inh
CCN1/C(=C/C=C/c2oc3ccc4ccccc4c3[n+]2CC)Oc2ccc3ccccc3c21,-5.3%,12.6µM*,-16.5%,-13.6%,-3.6%
Fc1ccc(NC(=S)Nc2cccc3cnccc23)cc1,-4.4%,-22.7%,3.2%,-15.3%,2.81µM*
CCCOC(=O)Oc1ccc2c(=O)c(Oc3cc(C)cc(C)c3)coc2c1,-24.3%,0.1%,-0.6%,1.6%,0.5%
CN1/C(=C/C(=O)c2cccs2)Sc2ccccc21,-20.9%,x,u,x,u
CCOc1ccc(N=Cc2c(C)[nH]n(-c3nc4ccccc4[nH]3)c2=O)cc1,-91.0%,3.98µM*,22.4µM*,u,-3.8%
CC1(C)CC(=O)C(C(c2ccc(F)cc2)C2C(=O)CC(C)(C)CC2=O)C(=O)C1,4.0%,-4.9%,0.5%,0.7%,-0.4%
COc1ccc(NC(=O)CC2C(=O)N(c3ccc(OC)cc3)C(=O)N2CCC2=CCCCC2)cc1 (stereo unspecified),x,x,x,0.1%,x

# Compound activity deposited in PubChem by National Center for Advancing Translational Sciences (NCATS).
